HT1080NT lethal: kills 2HG-producing HT-1080-NT fibrosarcoma cells; HT-1080-NT fibrosarcoma viability, CellTiter-Glo ATP luminescence, 48 h; Potency, µM (series often up to 46.1 µM), inactives show top-dose activity, negative = less viability, actives largely listed as cytotoxic; 1.6% of 360,000 active;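 further: NT is the 2HG producing partner of a matched IDH1 knockdown line; potency means the concentration at half of the fitted maximal effect; 0% = DMSO-treated cells and -100% = media-only wells without cells; nearly all actives have a fitted effect of over 55% in size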
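Viability of the 2HG-overproducing fibrosarcoma line after 48 hours of compound exposure at 37 degrees C was determined by luminescence with CellTiter-Glo, and concentration-effect curves were then fitted and categorized.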
HT1080 IDH1KD tx: toxicity to HT-1080 IDH1 knockdown cells (counter line) | HT-1080 IDH1 knockdown viability, ATP luminescence, 48 h | Potency, µM (doses to about 46.1 µM), inactives show at the highest dose activity, negative = toxicity, hits mostly cytotoxic | 2% of 360,000 active | AID 686971;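 further: potency means the concentration at half of the fitted maximal effect; 0% = DMSO wells and -100% = cell-free medium wells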
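Using the IDH1-knockdown HT-1080 line run in the same batch and compound series as the NT line, viability after 48 h at 37 °C was determined by CellTiter-Glo luminescence and expressed as % activity.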
IL1B secr inh: inflammasome signaling inhibition, IL-1 beta readout | THP-1 LPS/ATP IL-1B secretion, AlphaLISA, 16 h; active compounds read low | activity change, % at 57.5 µM | 4.7% of 360,000 active | AID 743279; in the data active means activity change below about -50%; inconclusive means mostly about -30% to -49%
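THP-1 cells pretreated 1 hr with compounds (up to 57.5 uM final), then stimulated with LPS (250 ng/mL final) plus ATP (1.25 mM final); secreted IL-1B measured by AlphaLISA after 16 hr, decreased signal indicating inhibition.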
DT40 TDP1 CPT: DT40-hTDP1 cell growth loss with CPT. chicken DT40 Tdp1-/-;hTDP1 cells + 20 nM CPT, ATP luminescence, 48 h. Potency, µM (highest dose often 46.2 µM), inactives show at the highest dose activity change, negative = growth inhibition, actives largely listed as inhibitors. 12% of 420,000 active. AID 686979; further: potency means the concentration at half of the fitted maximal effect; nearly all actives have a fitted effect of over 55% in size
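Chicken DT40 Tdp1-/- cells stably complemented with human TDP1 were seeded at 400 cells/well in medium containing 20 nM camptothecin, exposed to pin-transferred compounds, and grown at 37 °C for at least 48 hr. Viability was read as ATP luminescence.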
DT40 TDP1 no CPT: qHTS for Inhibitors of human tyrosyl-DNA phosphodiesterase 1 (TDP1): qHTS in cells in absence of CPT; Potency, µM (highest dose often 46.2 µM), inactives show at the highest dose activity change, negative = growth inhibition, hits mostly inhibitors; DT40 Tdp1-/- hTDP1 cells, no CPT, ATP luminescence, 48 h; AID 686978, 2013; 15% of 420,000 active; further: potency means the concentration at half of the fitted maximal effect; nearly all actives have a fitted effect of over 55% in size
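Cells were dispensed at 400 per well, compounds added by pin tool, plates incubated ≥48 hr at 37 °C, then CellTiter-Glo added for 30 min at room temperature before luminescence reading. Line: DT40 Tdp1-/- complemented with hTDP1; camptothecin omitted.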
uPA surface inh: blocks generation of uPA at the cell surface | cell surface uPA generation assay, qHTS | Potency, µM (titrated, usually from 38.3 µM), without a hit: at the top dose activity change, negative = inhibition, hits mostly inhibitors | 0.31% of 330,000 active; active means well fitted inhibition curve with a large enough effect; inconclusive means small, poorly fitted or top-dose-only effect; inactive means no such curve, though single readings can be large or run the other way; tested in mouse RAW 264.7 cells; further: potency means the concentration at half of the fitted maximal effect; nearly all actives have a fitted effect of over 55% in size
Active calls of the source: *; ? = inconclusive; · = not tested or not shown; [ ] = remark or other dose. Sampled rows, rich in hits. Any-hit rate of the full collection: about 19%. Unless noted, the call rests on the fitted dose curve; in most records, active means well fitted curve in the direction sought with a large enough effect; inconclusive means small, poorly fitted or top-dose-only effect, or another doubt; inactive means no such curve, though single readings can be large; an effect the other way counts as inactive or inconclusive. Unless noted, on the % scale 0 is the no-effect control and ±100 the full control effect.

SMILES	HT1080NT lethal	HT1080 IDH1KD tx	IL1B secr inh	DT40 TDP1 CPT	DT40 TDP1 no CPT	uPA surface inh
CCOc1ccc2c(c1)C(C)=CC(C)(C)N2S(=O)(=O)c1ccc(F)cc1	?	?	143.0	?	?	8.91µM*
COc1cc(CN(C(=O)COc2ccc(C)cc2)c2ccccn2)cc(OC)c1OC	·	·	·	8.2µM*	9.2µM*	·
COC(=O)c1ccc(/C(O)=C(\C#N)c2nc3ccccc3s2)cc1	-1.2%	-15.8%	-77.4*	?	?	-6.6%
COc1ccccc1NC(=O)CC(=O)c1cccc([N+](=O)[O-])c1	5.7%	6.3%	6.1	9.5%	-29.0%	-2.9%
CCCCCCCCCCCCCCCCCCNc1ccn(C2OC(COP(=O)(O)OCC3OC(n4cc(F)c(=O)[nH]c4=O)CC3O)C(O)C2O)c(=O)n1 (configuration not stated)	?	10.3µM*	-67.9*	0.13µM*	0.0411µM*	-9.0%
CC(=O)N1c2ccc(S(=O)(=O)NCC3CCC(C(=O)Nc4cccc(F)c4)CC3)cc2CC1C (configuration not stated)	·	·	·	3.26µM*	11.6µM*	·
CC(NC(=O)C1CCN(c2nnc(-n3cccc3)s2)CC1)C12CC3CC(CC(C3)C1)C2 (configuration not stated)	13.8%	11.9%	-15.1	16.4µM*	14.6µM*	-3.1%
CN(C)c1ccc(-c2ccnc3c2CC(C)(C(=O)Nc2ccc(Cl)c(C(F)(F)F)c2)O3)cc1 (configuration not stated)	?	?	-20.3	?	5.17µM*	·
Clc1ccccc1N1CCN(Cc2c[nH]c3ccccc23)CC1	?	18.4µM*	-80.6*	2.59µM*	5.17µM*	-5.5%
CC(C)Oc1ccc(CNC(=O)C2CCCN(S(=O)(=O)N3CCOCC3)C2)cc1 (configuration not stated)	-2.3%	0.1%	-1.2	-12.4%	-19.7%	-7.2%
CCC1=NN(C(=O)c2ccc(Br)cc2)C(O)(c2ccccc2)C1 (configuration not stated)	-0.2%	-28.7%	-19.5	5.8µM*	6.51µM*	-1.3%
CS(=O)(=O)c1ccc(-c2cnc3c(NC=O)cc(-c4ccsc4)cn23)cc1	2.3%	-2.0%	?	23.1µM*	18.4µM*	·
COc1cccc2cc(C(=O)NC3CC4CCC3C4)oc12 (configuration not stated)	-1.4%	-1.2%	-27.2	?	?	-0.7%
CCOC(=O)C1CCN(C(c2ccc(OCC)cc2)c2c(O)cc(C)n(CCOC)c2=O)CC1 (configuration not stated)	·	·	·	-9.6%	-13.7%	·
N#Cc1ccc(/C=C2\C=Cc3ccccc32)cc1	·	·	·	-24.8%	-29.2%	·
Cc1ccc(C2=NC(C)(C)N=C2SCC(=O)Nc2ccc(Cl)cc2)cc1	?	?	-106.4*	20.6µM*	?	-10.3%
CCCN(CCC)S(=O)(=O)c1cc2c3c(c1)CCN3C(=O)CC2	6.1%	4.7%	-13.6	-14.9%	0.1%	1.3%
COc1cc(/C=N/NC(=O)NC23CC4CC(CC(C4)C2)C3)ccc1OCC(N)=O	-4.9%	2.0%	-8.3	?	8.2µM*	3.6%
CN(C(=O)CSc1cc(C(=O)c2nccn2C)c2ccccc2n1)c1ccccc1	-26.4%	-28.2%	-56.1*	14.6µM*	18.4µM*	-0.4%
CC1CCCCN1CCCNC(=O)c1nn(C)c2c1CSc1ccccc1-2 (configuration not stated)	?	-2.0%	0.0	?	?	3.0%
O=C(c1cnn(-c2nccc(-c3ccccc3C(F)(F)F)n2)c1C1CC1)N1CCN(CCO)CC1	·	·	·	-11.5%[9.04 µM]	-15.8%	·
COc1ccc(-n2cc(-c3ccccc3)c3c(N4CCOCC4)ncnc32)cc1	?	?	-146.3*	?	18.4µM*	0.2%
Cc1ccc(S(=O)(=O)N2[C@H](c3cccc(Cl)c3)CC(=O)[C@@H]3CN(S(=O)(=O)c4ccccc4C)[C@H](c4ccc(Cl)cc4)C[C@@H]32)cc1	-1.5%	-20.8%	39.0	-12.0%	-9.9%	·
COC(=O)c1ccc(NC(=O)CC2C(=O)N(c3ccccc3)C(=O)N2Cc2ccco2)cc1 (configuration not stated)	·	·	·	?	-39.6%	·
COc1cc2c(cc1NC(=O)c1cc(-c3cccnc3)nc3ccc(C)cc13)oc1ccccc12	0.9%	1.4%	?	11.2µM*	?	·
SMILES	HT1080NT lethal	HT1080 IDH1KD tx	IL1B secr inh	DT40 TDP1 CPT	DT40 TDP1 no CPT	uPA surface inh
CC1CC(C)CN(C(=O)CCC(=O)Nc2nnc(C3CCCCC3)s2)C1 (configuration not stated)	?	9.4%	8.8	?	?	1.1%
CCCCN(CC)C(=O)c1oc2ccc(S(=O)(=O)N3CCCC3)cc2c1C	-1.5%	-12.4%	4.3	?	-19.6%	1.8%
CCOC(=O)c1ccc(-c2ccc(/C=C(\C#N)C(=O)NCC3CCCO3)o2)cc1 (configuration not stated)	-6.6%	-2.1%	0.0	20.6µM*	23.1µM*	1.0%
C[C@@H]1CN([C@H](C)CO)C(=O)c2cc(Br)cnc2O[C@@H]1CN(C)Cc1ccc(-c2ccccc2)cc1	?	-1.3%	-10.4	?	?	·
O=C(COC(=O)c1c2c(nc3ccccc13)/C(=C/c1ccco1)CC2)NC1CCCC1	2.1%	-12.8%	-60.8*	16.4µM*	?	-4.8%
COc1ccc(CCNc2ncnc3sc(C(=O)N(C)C)c(C)c23)cc1OC	·	·	·	-7.5%[9.04 µM]	-14.8%	·
CCc1[nH]nc2c1C1(CCN(C(=O)OCc3ccccc3)CC1)C(C#N)=C(N)O2	25.1%	17.1%	53.2	?	-28.7%	4.0%
O=S(=O)(c1ccc(N2CCN(S(=O)(=O)c3ccccc3)CC2)nc1)N1CCCC1	3.2%	-4.8%	-0.8	7.7%	-8.3%	5.7%
CCOC(=O)c1cnc2ccc(C(=O)OC)cc2c1Nc1ccccc1CC	·	·	·	16.4µM*	11.6µM*	·
CC(C)(C)n1nc2c(c1NC(=O)C1CC(=O)N(c3ccc(Cl)cc3)C1)CS(=O)(=O)C2 (configuration not stated)	-2.7%	-11.4%	-2.7	-11.0%	-29.8%	-2.8%
NS(=O)(=O)c1ccc(NC(=S)NC(=O)C2CCCC2)cc1	1.4%	7.8%	13.9	-6.4%	12.0%	0.0%
COc1ccc(S(=O)(=O)N2CC=C(C(=O)Nc3ccc(NC(C)=O)cc3)CC2)cc1	-5.3%	5.7%	-0.4	13.3%	-0.4%	-2.3%
COc1ccc(S(=O)(=O)N(CC(N)=O)C2CCCCC2)cc1Cl	-1.0%	0.9%	-0.3	23.1µM*	?	-5.4%
CC(C)Cc1nc2cc(NS(=O)(=O)N(C)C)cc(C(=O)N3CCOCC3)c2n1C	·	·	·	7.8%[9.04 µM]	2.6%	·

From PubChem BioAssay
